{
  "source": "PubChem BioAssay AID2284348",
  "about": "(EPA ToxCast)",
  "note": "Records with an inconclusive call do not appear. Active and inactive are the calls of the source. The calls were made as follows: active = hit-call score of the fitted dose curve at least 0.9, where 1 is the maximum; inconclusive = response in the unintended direction; inactive = score below 0.9.",
  "data": [
    {"system": "Japanese medaka Peroxisome Proliferator-activated Receptor alpha (PPARa), gene 100304458", "assay": "ATG_jmPPARa_EcoTox2: Attagene TRANS-FACTORIAL EcoTox-2 HepG2 Assay for Japanese medaka Peroxisome Proliferator-activated Receptor alpha (PPARa)", "method": "ATG_EcoTox2 is a cell-based, multiplexed assay created by modifying the existing Attagene TRANS-FACTORIAL system to include a panel of nuclear receptors from some or all the following species: human (Homo sapiens), african clawed frog (Xenopus laevis), rainbow trout (Oncorhynchus mykiss), japanese medaka (Oryzias latipes), and zebrafish (Danio rerio). The ECOTOX2-FACTORIAL format uses HepG2, a human liver cell line, with measurements taken at 24 hours after chemical dosing in a 24-well plate. ATG_jmPPARa_EcoTox2 is one of 29 assay components calculated in the ATG_EcoTox2 assay. It is designed to make measurements of mRNA induction, a form of inducible reporter, as detected with fluorescence intensity signals by Reverse transcription polymerase chain reaction (RT-PCR) and Capillary electrophoresis technology.The assay endpoint ATG_jmPPARa_EcoTox2 was analyzed in the positive analysis fitting direction relative to DMSO as the negative control and baseline of activity. Using a type of inducible reporter, measures of mRNA for gain-of-signal activity can be used to understand the reporter gene at the transcription factor-level as they relate to the gene PPARa. Furthermore, this assay endpoint can be referred to as a […], because this assay has produced multiple assay endpoints where this one serves a reporter gene function. To generalize the intended target to other relatable targets, this assay endpoint is annotated to the nuclear receptor intended target family, where the subfamily is non-steroidal.\nHuman liver HepG2 cells are transiently transfected with multiple reporter transcription units (MRTUs) in 6-well plates using FuGene 6 reagent (Roche; 3 ml FuGene/1 mg DNA). The MRTU constructs are regulated by a cis-regulating element (promoter). Each RTU expresses a GAL4-UAS that regulates the transcription of a nearby target reporter gene sequence. A major difference between the CIS and TRANS system is that in CIS activities of endogenous TFs are measured, whereas the TRANS assay evaluates changes in activities of exogenous, chimeric NR-Gal4 proteins. […] At the end of 24 hour incubation, total RNA was isolated using TriZol reagent (Invitrogen). The isolated RNA is then reverse-transcribed using oligo(dT) primer and Mo-MLV reverse transcriptase (Invitrogen) with DNAse I (Ambion) treatment for 30 min. The one-tenth of the produced cDNA was amplified by PCR using Taq DNA polymerase (Invitrogen) and two reporter sequence-specific primers. The PCR products were fluorescently labeled by primer extension with 6-arboxyfluorescein (6-FAM) 5'-labeled reporter sequence-specific primer (2 min at 95 C, 20 s at 68 C and 10 min at 72 C) and these products were digested with 5U of HpaI (New England Biolabs) for 2h at 37 C. The fragments were purified using Qiaquick PCR columns (Qiagen), analyzed on an ABI 3130xL genetic analyzer (Applied Biosystems) with peak positions identified by using a set of X-rhodamine (ROX)-labeled MapMarker1000 molecular weight standards (BioVentures). The raw capillary electrophoresis data was processed using Attagraph software (Attagene).", "values": [
      {"smiles": "CC(C)(Oc1ccc(CCNC(=O)c2ccc(Cl)cc2)cc1)C(=O)O", "AC50": "45.9 µM (active)"},
      {"smiles": "Cc1cccc(Nc2cc(Cl)nc(SCC(=O)O)n2)c1C", "AC50": "63.8 µM (active)"},
      {"smiles": "C[C@]12C=CC(=O)C=C1CC[C@@H]1[C@@H]2C(=O)C[C@@]2(C)[C@H]1CC[C@]2(O)C(=O)CO", "outcome": "inactive"},
      {"smiles": "C[C@@H]1C[C@H]2[C@@H]3CCC4=CC(=O)C=C[C@]4(C)[C@@]3(F)[C@@H](O)C[C@]2(C)[C@@]1(O)C(=O)COP(=O)(O)O", "outcome": "inactive"},
      {"smiles": "Cc1ccc(C)c(OCCCC(C)(C)C(=O)O)c1", "outcome": "inactive"},
      {"smiles": "CC(C)(Oc1ccc(Cl)cc1)C(=O)O", "outcome": "inactive"},
      {"smiles": "CC(C)(Oc1ccc(C2CC2(Cl)Cl)cc1)C(=O)O", "note": "(stereo unspecified)", "AC50": "58.5 µM (active)"},
      {"smiles": "CN(CCOc1ccc(CC2SC(=O)NC2=O)cc1)c1ccccn1", "note": "(stereo unspecified)", "outcome": "inactive"},
      {"smiles": "Cc1nc(-c2ccc(C(F)(F)F)cc2)sc1C(=O)NCc1ccc(OC(C)(C)C(=O)O)cc1", "AC50": "0.0807 µM (active)"},
      {"smiles": "C=C(c1ccc(C(=O)O)cc1)c1cc2c(cc1C)C(C)(C)CCC2(C)C", "outcome": "inactive"},
      {"smiles": "CC(C)OC(=O)C(C)(C)Oc1ccc(C(=O)c2ccc(Cl)cc2)cc1", "outcome": "inactive"}
    ]}
  ]
}
